Compound activity from PubChem.
Bim-Mcl-1: inhibitors of Bim peptide binding to Mcl-1, primary screen, biochemical, bead-based flow cytometry, multiplex; AID 1009, 2008; 0.1% of 190,000 active; Induced myeloid leukemia cell differentiation protein Mcl-1 (Homo sapiens), Q07820; inhibition, % at 10 µM; Bim peptide-Mcl-1 binding; in the data active = inhibition above about 40%;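 also: 0% = no compound tracer wells and 100% = peptide blocker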
Pf gamet viab: late stage P. falciparum gametocyte viability inhibitors, primary screen, ATP luminescence, HTS; P. falciparum stage V gametocytes, 24 h; inhibition, % at 10.9 µM; 0.065% of 150,000 active;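 active = inhibition above the mean plus 3 SD of compounds within the control limits, set per campaign, cut at about 38% in these data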;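 also: 0% = DMSO wells and 100% = medium only without gametocytes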
14-3-3 Bad PPI: inhibitors of 14-3-3 zeta/Bad binding, primary screen, biochemical, TR-FRET, bovine 14-3-3 zeta; 14-3-3 protein zeta/delta (Bos taurus), P63103; 0.71% of 220,000 active; inhibition, % at 21.7 µM; TR-FRET 14-3-3zeta/Dy647-pBad peptide displacement, 1 h;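 active = inhibition above about 70%, limit read from the data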;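 also: 0% = full 14-3-3 plus peptide FRET controls and 100% = background without 14-3-3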
Hck-Nef inh: inhibitors of Nef-activated human Hck kinase, primary screen, biochemical, Z-Lyte FRET, 384-well, Hck-YEEI | Tyrosine-protein kinase HCK (Homo sapiens), P08631 | Recombinant Hck-YEEI plus Nef, Z-Lyte FRET kinase assay | inhibition, % at 20 µM | 0.68% of 220,000 active;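 active = Hck-Nef kinase inhibition above about 50%, limit read from the data; inactive = inhibition below that limit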;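 also: 0% = DMSO with Hck plus Nef and 100% = Hck alone without Nef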
Target sequence (P08631 whole entry, looked up): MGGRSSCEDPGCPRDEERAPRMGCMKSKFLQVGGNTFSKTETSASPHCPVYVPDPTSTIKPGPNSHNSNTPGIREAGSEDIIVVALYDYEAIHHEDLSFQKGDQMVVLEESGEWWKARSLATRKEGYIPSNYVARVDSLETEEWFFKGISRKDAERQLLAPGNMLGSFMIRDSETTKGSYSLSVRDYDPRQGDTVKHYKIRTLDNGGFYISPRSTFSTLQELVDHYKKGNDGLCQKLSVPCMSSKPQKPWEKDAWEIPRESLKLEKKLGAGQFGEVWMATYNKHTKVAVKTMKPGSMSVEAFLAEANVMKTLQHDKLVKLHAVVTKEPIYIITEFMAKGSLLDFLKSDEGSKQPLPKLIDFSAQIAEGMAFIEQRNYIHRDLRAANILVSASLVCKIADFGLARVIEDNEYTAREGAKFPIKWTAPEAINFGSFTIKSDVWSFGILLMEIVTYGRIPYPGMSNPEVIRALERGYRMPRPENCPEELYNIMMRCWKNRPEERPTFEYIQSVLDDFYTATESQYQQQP
Mcl1-Noxa inh: Mcl-1/Noxa binding inhibitors, primary screen, biochemical, TR-FRET, 1536-well; TR-FRET Mcl-1/Noxa peptide binding, 2 h; inhibition, % at 21.7 µM; 1.5% of 220,000 active; AID 1022, 2008;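 active = compounds that cut the protein-peptide binding signal by more than 50% relative to plate controls in a single-dose test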;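 also: His-tagged Mcl-1 with rhodamine Noxa BH3 peptide and terbium anti-His antibody; 0% = Mcl-1 plus Noxa peptide wells and 100% = peptide-only wells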
Mcl1-Bid inh: Mcl-1/Bid binding inhibitors, primary screen, biochemical, TR-FRET, 1536-well. Induced myeloid leukemia cell differentiation protein Mcl-1 (Homo sapiens), Q07820. TR-FRET Mcl-1/Bid-Dy647 peptide binding. inhibition, % at 21.7 µM. 0.97% of 220,000 active. AID 1021, 2008;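 active = compounds that cut the binding signal by more than half at the single screening dose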;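 also: His-tagged Mcl-1 with europium anti-His antibody binding Bid BH3 peptide; 0% = Mcl-1 plus peptide wells and 100% = peptide-only wells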
An asterisk follows results filed as active; · = no result given; [ ] = remark or other dose. Only some compounds are listed: those with a hit (about 2.9% of all), similar ones and a draw of the others.

SMILES	Bim-Mcl-1	Pf gamet viab	14-3-3 Bad PPI	Hck-Nef inh	Mcl1-Noxa inh	Mcl1-Bid inh
CSCC[C@@H](Nc1nc(-c2ccccc2)nc2c1oc1ccccc12)C(=O)O	-2.0	-13.0	1.6	-1.0	26.5	60.4*
CC(C)CC(=O)NC(=S)Nc1ccccc1F	-2.0	·	-1.1	3.7	9.1	-17.8
CCCn1nc(C(=O)Nc2ccc(S(=O)(=O)Nc3nccs3)cc2)c2ccccc2c1=O	-1.0	·	8.4	3.9	51.1*	-35.4
O=C(CC1S/C(=N/N=C/c2c[nH]c3ccccc23)NC1=O)Nc1ccccc1 (centres undefined)	-3.0	12.4	-8.4	0.7	61.5*	56.0*
Cc1nn(-c2nc3ccccc3[nH]2)c(=O)c2ccccc12	1.0	61.1*	0.7	22.1	0.4	-8.9
CCS(=O)(=O)NCC(c1cccnc1)N1CCN(c2ccccc2)CC1 (centres undefined)	1.0	·	6.1	7.3	5.1	-29.6
O=S(=O)(c1cnc(Cl)c(Cl)c1)N1CCc2ccccc21	·	11.8	2.6	-6.1	0.2	4.1
Cc1sc(NC(=O)c2cc(-c3ccc(Cl)cc3)nc3ccccc23)c(C(N)=O)c1C	1.0	16.8	79.5*	44.9	76.7*	76.9*
COCCCN1C(=O)C(=O)/C(=C(/O)c2ccc(OC)cc2)C1c1cccc(OC)c1 (centres undefined)	3.0	·	47.5	-0.5	63.8*	-17.0
CCOC(=O)c1sc2ncnc(NCc3ccco3)c2c1C	-3.0	-18.9	-12.8	-14.1	22.7	-13.4
Cc1cc(=O)oc2cc(OCC3CC(c4ccc(Cl)cc4)=NO3)ccc12 (centres undefined)	0.0	-1.8	-2.2	-20.2	-26.1	18.9
c1ccc(Nc2cccc(Nc3ccccc3)n2)cc1	32.0	-8.1	-6.4	11.3	71.5*	-21.1
COc1ccc(N=Cc2cc(Cc3ccccc3Cl)cc([N+](=O)[O-])c2O)cc1OC	-1.0	·	22.5	25.2	61.4*	-0.7
Cc1cc(O)c2c(c1)C(=O)c1cccc(O)c1C2=O	18.0	7.5	21.9	-5.6	48.2	-1.2
CCOc1ncccc1C(=O)Nc1cccc(Cl)c1Cl	1.0	-11.4	3.6	-5.3	-5.7	-10.7
CNCCCOc1ccc(C)cc1Br	0.0	7.6	23.7	-0.3	25.2	61.1*
CCSc1nc2sc3c(c2c(=O)[nH]1)CCCC3	-1.0	-4.6	-1.6	3.2	8.7	-4.5
COc1ccccc1/C=C(/C(=O)OCC(=O)Nc1ccc(N(C)C)cc1)c1ccccc1	-3.0	-17.0	-10.9	10.3	69.4*	-52.9
Cc1ccc(/C=N/Nc2cc(C)nc(NCc3ccccc3)n2)cc1	·	11.3	2.8	-0.9	2.7	2.5
COc1ccc(-c2noc(COc3ccc4c(c3)OCO4)n2)cc1OC	36.0	·	-11.2	7.3	-18.6	-8.4
O=[N+]([O-])c1ccc(O)c(/C=N/Nc2ccc(Cl)nn2)c1	1.0	-31.9	-11.9	10.0	78.5*	-4.5
COc1cc2c(cc1OC)C1(CCCC1)C(N)=C2C#N	-2.0	-12.4	-0.8	56.1*	2.1	1.1
O=C(Cn1nnc(-c2ccc(F)cc2)n1)Nc1ccc2c(c1)OCCO2	2.0	-18.8	-7.8	19.6	1.1	-19.9
CCOc1ccccc1OCCOCCN1CCN(Cc2ccccc2)CC1	4.0	·	84.2*	16.4	17.3	31.0
Cc1c(Cc2ccccc2)sc(/N=C/c2c(O)ccc3ccccc23)c1C(N)=O	-12.0	·	29.2	8.5	31.0	53.1*
SMILES	Bim-Mcl-1	Pf gamet viab	14-3-3 Bad PPI	Hck-Nef inh	Mcl1-Noxa inh	Mcl1-Bid inh
Cn1c(=O)c2ncn(CC(=O)Nc3cccc(-c4nc5ccccc5s4)c3)c2n(C)c1=O	0.0	·	-16.5	3.1	63.5*	-39.6
O=[N+]([O-])c1ccc2nc(-c3ccncc3)[nH]c2c1	·	-12.0	3.3	22.6	19.5	-2.3
O=C1NCCCc2nc(Oc3ccccc3)sc21	3.0	·	6.7	1.8	23.6	-1.5
Cn1c(=O)n(C)c2cc(S(=O)(=O)O)ccc21	0.0	·	73.9*	2.1	2.0	-4.0
CCOC(=O)C1C(c2cccs2)NC(=O)N(C)C1(O)C(F)(F)F (centres undefined)	-1.0	·	-12.5	-0.2	-0.4	60.6*
Cc1ccc(C2=NOC(=O)/C2=C\c2ccc(C)o2)cc1	·	-3.3	0.9	17.3	8.5	-45.5
Cc1nn(-c2ccc(Cl)c(Cl)c2)c(C)c1C(=O)O	54.0*	-1.8	-4.9	22.6	-3.2	-10.3
CN(C)S(=O)(=O)N(CC(=O)NCCSCc1ccc(Cl)cc1)c1ccccc1	-2.0	·	-5.1	7.0	0.3	-17.6
CCOc1ccc2cc(/C=C/C(=O)c3ccco3)c(Cl)nc2c1	1.0	·	10.3	-5.5	-23.1	59.0*
CN(CC(=O)Nc1ccc(Cl)cc1)C(=O)c1cccc(S(=O)(=O)N(C)C)c1	-3.0	-8.6	6.0	0.2	26.4	-30.4
Cc1ccc([N+](=O)[O-])cc1-c1ccc(/C=C(\C#N)c2[nH]nc(N)c2C#N)o1	-11.0	-13.8	71.6*[fluorescence artefact?]	41.1	67.6*	79.0*
Cc1ccc(NS(=O)(=O)c2ccc(CCC(=O)NCCCOC(C)C)cc2)cc1	0.0	·	-8.4	-24.4	-3.5	-6.1
COc1ccccc1/C=C(/C(=O)OCC(=O)Nc1ccccc1C)c1ccccc1	3.0	·	14.4	-1.6	21.5	11.6
CCOC(=O)c1c(C)oc2c1c(C(c1cccnc1)N1CCCCC1)c(O)c1ccccc12 (centres undefined)	0.0	19.0	18.6	1.7	98.4*	59.7*
COc1ccc(CN2CCN(C(=O)c3cccnc3)CC2)cc1Br	-3.0	·	60.3	-1.3	1.9	44.7
CCCOc1ccccc1NC(=O)c1ccc([N+](=O)[O-])cc1	1.0	·	-1.2	25.4	7.8	5.2
O=C(Nc1ccc(NC(=O)c2cccc([N+](=O)[O-])c2)cc1)c1cccc([N+](=O)[O-])c1	·	-6.9	·	·	·	·
CC12CN3CC(C)(CN(C1)C3c1ccccc1Cl)C2O (centres undefined)	-2.0	·	0.8	-0.2	87.6*	-2.6
Cn1cccc1CNCc1ccccc1Cl	7.0	·	16.5	1.1	10.3	-67.7
CCc1cc(Cn2nc(C(=O)O)cc2-c2ccccc2)on1	·	4.8	·	·	·	·
CCc1nnc(NC(=O)CSc2ccc(-c3ccco3)nn2)s1	-2.0	-3.4	4.6	26.3	59.0*	-36.2
